From PubChem
Pf growth 48h = inhibits P. falciparum growth in the first generation, 48 h; AID 504832; 310,000 compounds, 5.9% hits; Potency, µM (top dose mostly 28.7 µM), actives largely listed as inhibitors; P. falciparum luciferase growth in erythrocytes, 48 h
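Luciferase-expressing P. falciparum in infected erythrocytes (2% hematocrit, 0.1% parasitemia final) in RPMI 1640/0.5% Albumax were exposed to compound for 48 hours at 37 C, 5% CO2; growth read as luminescence.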
Sm TGR inh = S. mansoni TGR enzyme inhibition; 360,000 compounds, 3% hits; Potency, µM (doses to about 114 µM), most hits filed as inhibitors; purified TGR, DTNB reduction, TNB absorbance 405 nm; Q962Y6; AID 485364; note: nearly all actives have a fitted effect of over 60% in size
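TGR 20 nM + NADPH 100 uM (dispensed conc.), cpd preinc 15 min RT; start with NADPH (500 uM addition) then DTNB (15 mM addition). Kinetic TNB absorbance, 405 nm filter. Four-parameter Hill fit across titration.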
Pf growth 96h = P. falciparum growth inhibition at 96 hours; 320,000 compounds, 6.9% hits; P. falciparum luciferase reporter growth, 96 h; Potency, µM (doses to about 28.7 µM), hits mostly inhibitors
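96 h incubation, 37 C, 5% CO2, of luciferase-reporter P. falciparum-infected RBCs (2% hematocrit, 0.05% parasitemia final) with test compounds; endpoint luminescence.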
SARS PLP yeast = inhibitors of SARS-CoV papain-like protease in yeast; Potency, µM (top dose mostly 32.9 µM), hits mostly activators; S. cerevisiae expressing SARS-CoV PLpro, growth rescue; 330,000 compounds, 0.19% hits; calls by dose curve; note: nearly all actives have a fitted effect of over 55% in size
A number is an active result; n = inactive; u = inconclusive; x = no result shown. This is a sample that favours compounds with a hit; in the whole collection about 12% have one here. Unless noted, calls come from the whole dose curve; as a rule, active = well fitted curve in the direction sought with a large enough effect; inconclusive = small, poorly fitted or top-dose-only effect, or another doubt; inactive = no such curve, though single readings can be large; an effect the other way counts as inactive or inconclusive.

SMILES | Pf growth 48h | Sm TGR inh | Pf growth 96h | SARS PLP yeast
Cc1ccc2c(C(=O)CN3CCN(C4CCCCC4)CC3)c(C)[nH]c2c1 | 2.62µM | n | n | n
Cc1cc2c3c(c1)C(C)CC(C)(C)N3C(=O)C2=O (stereo unspecified) | n | x | n | n
Cc1ccc(-n2nnc3c(=O)n(CC(=O)N4CCC(C)CC4)cnc32)cc1 | n | n | 4.1µM | n
Cc1ccc(NC2CCCN(C(=O)c3ccc(C)c(N4CCNC4=O)c3)C2)cc1C (stereo unspecified) | n | n | n | n
O=C(CSc1nc2sccc2c(=O)[nH]1)N1CCN(c2ccccc2)CC1 | u | n | u | n
COC(=O)c1sccc1NC(=O)c1cc(-c2ccc(C)cc2)nc2ccccc12 | u | n | n | n
CCN(CC)c1ccc(NC(=O)c2cnccn2)cc1S(=O)(=O)Nc1ccc(OC)cc1 | u | n | u | n
CC(C)CNC(=O)c1c(N)n(/N=C/c2ccccn2)c2nc3ccccc3nc12 | u | n | n | n
O=C(N/N=C/c1ccccc1O)c1ccc2c(c1)OCO2 | n | n | n | n
CCOc1ccc2nc(N3C(=O)/C(=C/c4ccccc4)NC3=S)sc2c1 | n | n | 4.7µM | n
CC1CCc2onc(C(=O)N3CCN(c4cccc(Cl)c4)CC3)c2C1 (stereo unspecified) | x | n | x | x
O=C1c2ccccc2C(=O)c2c(NCc3cccnc3)cccc21 | u | n | u | n
CC(C)(C)OC(=O)NCCCC[C@H](NC(=O)c1nc[nH]c1C(=O)N1CCN(c2ccccc2)CC1)C(=O)OC(C)(C)C | 12µM | n | 13µM | n
CCN(CC(=O)Nc1ccc(NC(C)=O)cc1)C(=O)c1ccc2c(c1)S(=O)(=O)N=C1CCCCCN12 | n | n | n | n
CCCCC(=O)Nc1nc(C)c(-c2csc(Nc3cc(Cl)ccc3OC)n2)s1 | 8.3µM | n | 4.7µM | n
Cn1c(Cc2cccs2)nnc1SCC(=O)N1CCc2ccccc21 | n | n | x | n
O=C(COC(=O)C1CC(=O)N(Cc2ccco2)C1)Nc1ccc(F)cc1F (stereo unspecified) | x | x | x | n
CCN1CCCC1CNC(=O)c1cc2c(-c3ccc(Cl)cc3)nn(C)c2s1 (stereo unspecified) | x | n | n | n
O=C1CC(c2ccccc2)CC(=O)C1CS(=O)(=O)c1ccccc1 (stereo unspecified) | n | 0.71µM | n | n
O=C(O)c1ccc(NC(=S)NC(=O)c2cncc(Br)c2)cc1 | n | 11.2µM | n | n
Cc1ccc(C)c(Cn2c3ccccc3c3cnn(CC(=O)NC4CCCCCC4)c(=O)c32)c1 | x | n | x | x
Cc1cc(NC(=O)c2ccc3c(c2)C(=O)N(C)C3=O)no1 | x | n | 2.9µM | n
CC(C)(C)C1=Nn2c(nnc2-c2ccccc2F)SC1 | u | n | u | n
Cc1cc(C)c(S(=O)(=O)N2CCN(c3ccccn3)CC2)c(C)c1 | n | n | u | n
CCN(CC(=O)Nc1c(C(=O)OC)[nH]c2ccccc12)c1ccc2c(c1)OCO2 | 10µM | u | u | n
SMILES | Pf growth 48h | Sm TGR inh | Pf growth 96h | SARS PLP yeast
O=C(Cc1ccc(Nc2nc3ccc(Br)cc3[nH]2)cc1)NCCc1cccs1 | 1.85µM | n | 3.29µM | n
Cc1cc(C)c(NC(=O)CSC2=Nc3ccccc3C3=NC(CC(=O)NCc4cccs4)C(=O)N23)c(C)c1 (stereo unspecified) | x | n | x | x
COc1cccc(C(=O)CN2CCN(S(=O)(=O)c3ccc(Cl)cc3)CC2)c1 | x | 22µM | x | x
Cn1c(=O)c2c(nc(CN3CCN(c4ccccc4)CC3)n2Cc2c(F)cccc2Cl)n(C)c1=O | u | n | 5.2µM | n
Cc1cc(Nc2ccc3c(c2)OCCO3)c2cc(Cl)ccc2n1 | 7.4µM | n | n | n
S=C(NCc1ccc2c(c1)OCO2)Nc1ccc(-c2nc3ccccc3[nH]2)cc1 | 12µM | n | 5.2µM | n
CN(C)C(=O)c1nc2ccccc2s1 | n | n | n | n
CCOC(=O)c1c(C)[nH]c(-c2csc(C)n2)c1C | n | n | n | n
CN(Cc1cccnc1)C(=O)CCCc1c[nH]c2ccccc12 | u | 32µM | n | n
CCOC(=O)c1c(NC(=O)c2ccn(CC)n2)sc2c1CCCC2 | 10.4µM | n | x | n
O=C(CN1C(=O)COc2ccccc21)N1CCc2ccccc2C1 | n | n | 10µM | n
COc1ccc(NC2CC(=O)N(c3cc([N+](=O)[O-])ccc3C)C2=O)cc1 (stereo unspecified) | n | 40µM | n | n
O=C1[C@@H]2Cc3c([nH]c4ccccc34)[C@@H](c3ccccc3)N2C(=O)[C@@H]2Cc3c([nH]c4ccccc34)[C@@H](c3ccccc3)N12 | u | n | 2.62µM | n
CCOC(=O)c1ccc(NC(=O)CSc2nnc(-c3cccs3)n2CC)cc1 | u | n | x | n
CCc1noc(-c2ccc(NCc3ccccc3)c([N+](=O)[O-])c2)n1 | x | n | x | x
CCN(CC)S(=O)(=O)c1ccc2c(c1)N(CC(=O)Nc1c(C)cc(C)cc1C)C(=O)C1CCCN21 (stereo unspecified) | x | n | x | x
COc1cc(C2c3c(oc4ccc(F)cc4c3=O)C(=O)N2Cc2ccc3c(c2)OCO3)ccc1O (stereo unspecified) | x | n | x | x
Cc1ccc(C(=O)Nc2cccc(NC(=O)c3ccc(C)c([N+](=O)[O-])c3)n2)cc1[N+](=O)[O-] | 1.65µM | n | u | n
CCCOc1ccc2nc(C)c(CCC)c(SC(=N)N)c2c1 | 1.17µM | n | 6.57µM | n
Cc1ccc(-c2nc3n(n2)C(c2ccccc2C)C=C(c2ccc(Cl)cc2)N3)cc1 (stereo unspecified) | x | n | x | x
COc1ccc(NC(=O)c2cc(-c3cc(C)ccc3O)n[nH]2)cc1Cl | 2.1µM | n | u | n
O=C(CC1SC(N2CCCCC2)=NC1=O)Nc1cccc(C(=O)NCc2ccccc2)c1 (stereo unspecified) | x | x | x | n
COc1cccc(NC(=O)CSc2nc(=O)n(Cc3ccncc3)c3c2CCCC3)c1 | n | n | n | n
CCn1cc(Cl)c(C(=O)Nc2cccc(C(F)(F)F)c2)n1 | n | n | 2.62µM | n
CC(=O)[C@@H]1[C@@H](C(=O)c2ccccc2)[C@]2(C(=O)Nc3ccccc32)[C@H]2C=Cc3cc(F)ccc3N12 | n | n | u | n
SMILES | Pf growth 48h | Sm TGR inh | Pf growth 96h | SARS PLP yeast
Cc1cccc(NC(=O)C2Cc3ccccc3CN2C(=O)OCc2ccccc2)c1C (stereo unspecified) | u | n | n | n
O=S(=O)(c1ccc(OCC(O)CN2CCN(c3ccc(F)cc3)CC2)cc1)N1CCOCC1 (stereo unspecified) | n | n | 9.3µM | n
CC(C)CCN(C(=O)C1=COCCO1)c1c(N)n(Cc2ccccc2)c(=O)[nH]c1=O | n | n | n | n
Cc1ccc(-n2cc(CNCCCn3ccnc3C)c(-c3ccc(F)cc3)n2)cc1 | 2.33µM | n | n | n
COc1ccc([N+](=O)[O-])cc1N(CC(O)CN(C)C)S(=O)(=O)c1ccc(C)cc1 (stereo unspecified) | n | n | n | n
COc1ccc(CCCc2nnc(SCC(=O)Nc3ccc(C)cc3)o2)cc1C | x | n | x | x
COc1ccc(-c2nnc(SCC(=O)c3[nH]c(C)c(C(C)=O)c3C)o2)cc1 | u | n | n | n
COc1ccccc1N1CCN(C(=O)c2cn(Cc3ccccc3)nc2-c2cccnc2)CC1 | u | u | 9.3µM | n
CC1=CC(C)(C)N2C(=O)C3(SCC(=O)N3c3ccc(F)cc3)c3cc(C)cc1c32 (stereo unspecified) | x | n | 4.1µM | n
